# In article PMC7819943, “Rice protein-binding microarrays: a tool to detect cis-acting elements near promoter regions in rice”:
# In all, about 39,000 sequences were measured (“fluorescence intensity (a.u.)”: median about 4,300, highest 2% from about 39,000 on). Only a selection was taken, and the highest values are over-represented in it overall.
# Target: T1, OsSMF1 (Oryza sativa, UniProt Q6ZLB0 1-436)
# T1 sequence: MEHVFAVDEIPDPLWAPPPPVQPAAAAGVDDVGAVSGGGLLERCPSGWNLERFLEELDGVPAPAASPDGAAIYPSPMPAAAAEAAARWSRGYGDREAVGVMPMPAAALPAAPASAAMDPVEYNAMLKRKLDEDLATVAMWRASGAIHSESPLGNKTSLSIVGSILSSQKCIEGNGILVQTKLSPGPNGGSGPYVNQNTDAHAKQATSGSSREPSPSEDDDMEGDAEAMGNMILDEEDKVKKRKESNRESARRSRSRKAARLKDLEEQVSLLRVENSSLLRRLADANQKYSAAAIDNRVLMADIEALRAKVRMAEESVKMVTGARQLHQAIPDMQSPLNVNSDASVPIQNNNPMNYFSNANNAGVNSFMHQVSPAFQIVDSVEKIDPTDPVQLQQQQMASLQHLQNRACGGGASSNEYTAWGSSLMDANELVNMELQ
# Assay: protein-binding microarray (RPBM); PBS, 2% BSA, 51.3 ng/ul salmon testes DNA, 50 uM zinc acetate, 200 nM TF, 25 C, 1 h; high values mean tight binding
# Conditions: protein: recombinant; tags: N-terminal polyhistidine and DsRed monomer fusion (pET32a); chain copies: 2; label: CyDye5-dUTP incorporated in the synthesized complementary strand; 3' TTTTT single-stranded linker to array surface; dsDNA, one strand shown
# Method in brief: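 Binding signal is reported as fluorescence intensity per feature (arbitrary units) from an Axon 4000B scanner. Incubation used 200 nM of each Ni–NTA-purified, N-terminally polyhistidine- and DsRed-fused transcription factor from E. coli BL21-CodonPlus on a double-stranded custom Agilent array for 1 h at 25 °C, with 50 µM zinc acetate in the buffer, followed by washing.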
row,Sequence,binding signal
1,CTAATATGGATAGATTGAAACATCAAGGACTAAACTGAGCCGGAGTCACCTAGTGCAG,3460 fluorescence intensity (a.u.)
2,ATCTCTAAACACCAAATTTGACACCGATCCACGTGCACACCGGAGTCACCTAGTGCAG,7210 fluorescence intensity (a.u.)
3,AGTGCCACTTAAGCGCCACATCAACGCCACATGGAAAGAACGGAGTCACCTAGTGCAG,4210 fluorescence intensity (a.u.)
4,CGCCAACACGACGCTGTGCCGTGGCGCGCCGACAATCATCCGGAGTCACCTAGTGCAG,3600 fluorescence intensity (a.u.)
5,TCAACCGTATCTGACGCCTGCATTTCCTCTACCAGCCAAGCGGAGTCACCTAGTGCAG,4010 fluorescence intensity (a.u.)
6,CTTCACCGGCGGCGAGGAGCACGTCACCGGCGGCGAGCACCGGAGTCACCTAGTGCAG,4120 fluorescence intensity (a.u.)
7,CGACCTGAGGTTGGCGGTCGGCATGACGTCACGGGTGGGACGGAGTCACCTAGTGCAG,24200 fluorescence intensity (a.u.)
8,TTCGCTGACACGCCCCGTCCACTCTTGTCCACGCTGCGCCCGGAGTCACCTAGTGCAG,3380 fluorescence intensity (a.u.)
9,ACCCATAGAGATCGACACTATAGGTACCGGAATAACTAAACGGAGTCACCTAGTGCAG,63800 fluorescence intensity (a.u.)
10,GCGCCGCCGGCGCCGCGGCGCGGCCGATGACCACGCCGGACGGAGTCACCTAGTGCAG,3490 fluorescence intensity (a.u.)
11,GCGCCCCATCCACGCGTCATGCATCCACGTCGGGGCTGCACGGAGTCACCTAGTGCAG,11600 fluorescence intensity (a.u.)
12,AATCCGAGTAGTCATTGTCGTTTCCATGCAGAATTATGGTCGGAGTCACCTAGTGCAG,4030 fluorescence intensity (a.u.)
13,ATATCCATATCAAATTAAGCCAGGTTTGTAATTAATAACTCGGAGTCACCTAGTGCAG,9630 fluorescence intensity (a.u.)
14,ACAGGAGCACCATCAACAGCTGACAACTTGGCATTGGTATCGGAGTCACCTAGTGCAG,3680 fluorescence intensity (a.u.)
15,AGTTCATTATCATCATGTAATGAATCATCATGAATCCAAACGGAGTCACCTAGTGCAG,3280 fluorescence intensity (a.u.)
16,TTAATCACTTCTCAAACTTTTAATGCAATGACTTGTGAACCGGAGTCACCTAGTGCAG,3420 fluorescence intensity (a.u.)
17,GCTTATCGATAAACTCAGTGTATTTGCATTCAAATTTTGACGGAGTCACCTAGTGCAG,3660 fluorescence intensity (a.u.)
18,TTGGAATGCTGAAATTATTAGGGGACTATTCAAATTGATGCGGAGTCACCTAGTGCAG,39200 fluorescence intensity (a.u.)
19,GATCCAACACGTGTCCCCTACCCACGACACGTGGCAACCCCGGAGTCACCTAGTGCAG,36500 fluorescence intensity (a.u.)
20,CTCTTCAGGGAACAGAATCAAATCAGCATTTTAACTAACTCGGAGTCACCTAGTGCAG,40100 fluorescence intensity (a.u.)
21,GACCCTGCCGCCCTCCATTTGGGCGGCAAGCTGACGTGGCCGGAGTCACCTAGTGCAG,32700 fluorescence intensity (a.u.)
22,AGAGCAGATCCCCTGTCACGCCGACGCCGCCGCCGCCACCCGGAGTCACCTAGTGCAG,5410 fluorescence intensity (a.u.)

row,Sequence,binding signal
1,TTTAATTATATTATCACTGACATGTGGGTCCCACTATATGCGGAGTCACCTAGTGCAG,4330 fluorescence intensity (a.u.)
2,GCGCTGCCACGAGTGCCCGCGTCATCCCGTCCCCTCGCACCGGAGTCACCTAGTGCAG,6120 fluorescence intensity (a.u.)
3,AATATCATCCGTGTCACTACCTAGCTCCTGCATGCTCTGCCGGAGTCACCTAGTGCAG,4560 fluorescence intensity (a.u.)
4,AAACCCAAGCAAACCAGCAGCTACTAAGCAAAGCACAACCCGGAGTCACCTAGTGCAG,33900 fluorescence intensity (a.u.)
5,TAGAGCGCCACATGACATCTTAGAAGCGTTTGTAGGAGTACGGAGTCACCTAGTGCAG,30400 fluorescence intensity (a.u.)
6,CCACAAACATGCAAGACCAAATTCAACTTCTACAAGTTGTCGGAGTCACCTAGTGCAG,13900 fluorescence intensity (a.u.)
7,CGCGGCGCGCACACGCCATGCCGGCATGCCGTGGCATACCCGGAGTCACCTAGTGCAG,3990 fluorescence intensity (a.u.)
8,CAATTCATCTATAACTAATTTAATAGTCAATTCATACAATCGGAGTCACCTAGTGCAG,44100 fluorescence intensity (a.u.)
9,CAAGCAATGCAAGGCAAGAGGTAATTGGCCGTGGAATCCACGGAGTCACCTAGTGCAG,4720 fluorescence intensity (a.u.)
10,GCTCGCCTTTTATCGCAGCCAAAGCCATGAAATTTCCCCACGGAGTCACCTAGTGCAG,27500 fluorescence intensity (a.u.)
11,AGTAATTAAAATTTAAGAGGCAAAATTACGTGTGAATTTGCGGAGTCACCTAGTGCAG,4130 fluorescence intensity (a.u.)
12,CACCTCCCCTTCCCATCCCAACCGGCCAACCCTCCCCACCCGGAGTCACCTAGTGCAG,13900 fluorescence intensity (a.u.)
13,GTGTAAAAGTTTTGACGTGTCACATCGGATATACGGACACCGGAGTCACCTAGTGCAG,15300 fluorescence intensity (a.u.)
14,GAGAAAGGAACAACTACAAAAGACACACATATATACTATGCGGAGTCACCTAGTGCAG,39400 fluorescence intensity (a.u.)
15,GCGCGCGCCACCGCACCCGCGACGCCGACGTGTTCATGACCGGAGTCACCTAGTGCAG,5890 fluorescence intensity (a.u.)
16,TCCTCCTCTCCTCCACACATCCAGGCAGGCAACACAAGAACGGAGTCACCTAGTGCAG,41800 fluorescence intensity (a.u.)
17,TGGTGATATCAATAGGATTGGAAGAGATTTGTCAGCCTATCGGAGTCACCTAGTGCAG,3450 fluorescence intensity (a.u.)
18,GAGAAGAAGGCCACCTCACCACTAAAGGAGGAGGAGGAGGCGGAGTCACCTAGTGCAG,43500 fluorescence intensity (a.u.)
19,GGAGGTGGGGATGGTGGGAGGTTTTGGTTTGGTAAAATAGCGGAGTCACCTAGTGCAG,4910 fluorescence intensity (a.u.)
20,CGCACCCGCACAGCACCACACCACCTGCCTAGCGCCAAGCCGGAGTCACCTAGTGCAG,3560 fluorescence intensity (a.u.)
21,CTGGGCAAAATCTCTCCCATACATACACTACAGCGGCGAACGGAGTCACCTAGTGCAG,3290 fluorescence intensity (a.u.)
